PubChem BioAssay AID602304 (NMMLSC, 2012)
Potency and affinity values are given separately.

test: vacuolar alkalinization by V-ATPase blockade – S. cerevisiae, BCECF dye, powder set 1, dose response (AID 602304); details: BCECF fluorescence; series mostly up to 100 µM; response, vacuolar pH increase: at the top concentration; call rule not given here

response, vacuolar pH increase, inactive:
CS(=O)(=O)c1ccc2nc(N3CCN(C(=O)c4ccc([N+](=O)[O-])o4)CC3)sc2c1 -0.33%, Cc1cc(C(=O)N2CCN(c3nc4ccc(F)cc4s3)CC2)n(C)n1 12.2%, Cc1cc(C(=O)N2CCN(c3nc4ccc(F)cc4s3)CC2)on1 20.2%, O=C(Nc1ccccc1N1CCOCC1)c1ccc([N+](=O)[O-])o1 8.93%, O=C(C1CCCCC1)N1CCN(c2nc3ccc(F)cc3s2)CC1 -0.47%, CS(=O)(=O)c1cccc2sc(N3CCN(C(=O)c4ccc([N+](=O)[O-])o4)CC3)nc12 1.7%, Cc1cc(C(=O)N2CCN(c3nc4ccc(F)cc4s3)CC2)nn1C 0.97%, O=C(c1ccc([N+](=O)[O-])o1)N1CCN(c2nccs2)CC1 28.2%, O=C(c1ccc(Cl)s1)N1CCN(c2nc3ccc(F)cc3s2)CC1 12.2%, O=C(c1ccno1)N1CCN(c2nc3ccc(F)cc3s2)CC1 -0.47%, O=C(c1nc2ccccc2s1)N1CCN(c2nc3ccc(F)cc3s2)CC1 -0.84%, O=C(c1ccco1)N1CCN(c2nc3ccc(F)cc3s2)CC1 4.99%, O=C(c1ccc(Br)s1)N1CCN(c2nc3ccc(F)cc3s2)CC1 14.7%, O=C(c1cnccn1)N1CCN(c2nc3ccc(F)cc3s2)CC1 4.95%, O=C(C1CC1)N1CCN(c2nc3ccc(F)cc3s2)CC1 -0.84%, O=C(c1cccs1)N1CCN(c2nc3ccc(F)cc3s2)CC1 8.03%, CC(C)(C)C(=O)N1CCN(c2nc3ccc(F)cc3s2)CC1 1.95%, O=C(c1ccc([N+](=O)[O-])o1)N1CCN(c2ccccn2)CC1 12.2%, Cc1cc(C(=O)N2CCN(c3nc4ccc(F)cc4s3)CC2)no1 3.47%
